# PubChem BioAssay AID1851 (National Center for Advancing Translational Sciences (NCATS), 2009)
# “And” between values parts separate entries of the source, which are not always exact repeats. Equal entries are not always repeated. The campaign covered roughly 16,000 compounds. About 2,600 (16%) were called active. Another 20% or so got no clear call; they are omitted. The call rests on the fitted dose curve; in most records, active means well fitted curve in the direction sought with a large enough effect; inconclusive means small, poorly fitted or top-dose-only effect, or effect the other way; inactive means no such curve, though single readings can be large or run the other way. Not all results are given here. Peptide text beside a SMILES is read from it. * marks the point of attachment. Cbz = O=C(OCc1ccccc1)*
# Target: Cytochrome P450 2D6 (Homo sapiens) (UniProt P10635)
# Experiment: Cytochrome panel assay with activity outcomes
# Settings: recombinant CYP, pro-luciferin dealkylation, luminescence, p450-cyp2d6; series mostly up to 57.1 µM
# On the % scale 0 is the no-effect control and ±100 the full control effect.
# Cytochrome P450 2D6 (Homo sapiens), sequence (P10635 whole entry, looked up): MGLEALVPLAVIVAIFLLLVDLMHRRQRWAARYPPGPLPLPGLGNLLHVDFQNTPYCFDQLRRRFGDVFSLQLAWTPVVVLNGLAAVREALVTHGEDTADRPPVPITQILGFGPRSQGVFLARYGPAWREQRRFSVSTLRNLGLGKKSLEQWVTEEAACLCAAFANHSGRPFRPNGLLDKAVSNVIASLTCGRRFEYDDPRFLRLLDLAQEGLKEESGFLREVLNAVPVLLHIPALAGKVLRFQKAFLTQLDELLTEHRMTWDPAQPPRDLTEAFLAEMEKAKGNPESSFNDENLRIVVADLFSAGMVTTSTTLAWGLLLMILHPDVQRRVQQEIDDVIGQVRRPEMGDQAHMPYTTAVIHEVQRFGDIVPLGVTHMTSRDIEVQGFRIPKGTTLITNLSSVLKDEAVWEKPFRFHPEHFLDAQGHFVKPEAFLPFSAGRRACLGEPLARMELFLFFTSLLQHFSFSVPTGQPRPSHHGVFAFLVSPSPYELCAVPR
SMILES,AC50,"activity, negative = inhibition"
Cc1c(-c2c(C#N)c(N)nc3c2CCCCCC3)cnn1C,inactive,–
CCCNC(=O)CC(NS(=O)(=O)c1ccc(Cl)cc1)c1ccco1 (stereo not given),1.41 µM (active),–
CCCc1cc2c(=O)c(-c3ccc4c(c3)OCCO4)coc2cc1OC(=O)c1ccco1,inactive,–
Cn1c(-c2ccccc2)cnc1N,11.2 µM (active),–
Cc1noc(C)c1C(=O)N1CCC2(CCCN(C(=O)NC(C)C)C2)CC1,inactive,–
COc1ccc(-n2c3c(c(=O)[nH]c2=O)C(C(F)(F)F)(C(F)(F)F)N=C(CC(C)C)N3)cc1,inactive,–
CCNc1ncc2nc(-c3cc(F)cc(F)c3)c(=O)n(CCC#N)c2n1,0.0631 µM (active),–
CN(C(=O)c1c(O)c2ccccc2n(C)c1=O)c1ccccc1,inactive,–
CO[C@@H]1COC(=O)C/C=C\[C@H](C)[C@@H](NS(=O)(=O)c2ccc(C)cc2)COC(=O)C/C=C\[C@@H]1C,–,1.88% [at 11.4 µM] (inactive) and 8.18% [at 11.4 µM] (inactive)
N#C/C(=C/c1ccc(N2CCCC2)c([N+](=O)[O-])c1)c1nc2ccccc2[nH]1,0.2 µM (active),–
S=c1nc(-c2ccccc2)oc2c1CCCC2,inactive,–
CCN(CC)c1ccc(/C=C/c2nc3ccccc3s2)cc1,28.2 µM (active),–
Cc1cc(SCC(=O)c2cccs2)nc2c(C)cccc12,inactive,–
CSc1nnc(-c2ccc(Cl)cc2Cl)o1,inactive,–
Cc1cccc(NC(=O)NNC(=O)c2cc(-c3ccccc3Cl)nc3ccccc23)c1,inactive,–
CN(C)C(=O)c1ccc(-c2cc(N(C)Cc3ccco3)ncn2)cc1,inactive,–
O=C1[C@H]2[C@H]3[C@H](O)[C@H](O)C/C(=N/OC[C@@H](O)COCc4ccco4)[C@H]3CC[C@@H]2C(=O)N1Cc1ccc2c(c1)OCO2,–,3.67% [at 11.4 µM] (inactive)
O=C(O)CCc1nc(-c2ccccc2-n2cccc2)no1,–,-11.8% [at 11.4 µM] (inactive)
CC(C)C(=O)NC(=S)Nc1ccccc1C(=O)Nc1ccccc1,inactive,–
O=C(c1cccc(F)c1)N1CCC2(CC1)CCN(c1cccc(-c3ccccc3)c1)CC2,inactive,–
CCCc1nnc(SCC(=O)O)n1/N=C/c1ccc2c(c1)OCO2,inactive,–
Cc1ccc(CNc2nc(N)c([N+](=O)[O-])c(Nc3ccc(F)cc3)n2)cc1,inactive,–
O=C(COc1ccc([N+](=O)[O-])cc1)Nc1ccc(C(=O)NCc2cccnc2)cc1,3.16 µM (active),–
CN(CC(=O)O/N=C(\N)c1ccccn1)S(=O)(=O)c1ccccc1,inactive,–

SMILES,AC50,"activity, negative = inhibition"
CCCn1nnnc1NC(=O)c1ccc(C)cc1Cl,inactive,–
Cc1ccc2c(c1)N[C@H](c1ccc(C(=O)O)cc1)c1cccn1-2,–,-2.93% [at 11.4 µM] (inactive)
Cc1ccc(Oc2nc(-c3ccccc3)ncc2S(C)(=O)=O)cc1,inactive,–
NCCCCCC(=O)O,inactive,–
O=C1[C@@H]2C=CC=CC2=NC(=S)N1CCN1CCC(=C(c2ccc(F)cc2)c2ccc(F)cc2)CC1,12.6 µM (active),–
COc1ccc(CC(=O)Nc2cccc(/C(C)=N/NC(=O)c3cccc([N+](=O)[O-])c3)c2)cc1,inactive,–
Cc1cccc(NC(=O)c2cc(N3C(=O)CCC3=O)ccc2Cl)n1,inactive,–
CC(=O)[C@@H]1CC[C@@H]2[C@@H]3C[C@H](C)C4=CC(=O)CC[C@@]4(C)[C@H]3[C@H](O)C[C@]21C,inactive,–
Clc1cccc(Cl)c1NC1=NCCN1,10 µM (active),–
COc1ccc([C@H]2Sc3ccccc3N(CCN(C)C)C(=O)[C@H]2OC(C)=O)cc1,inactive,–
CCOc1ccc(C(Nc2ccc(C)cc2)P2(=O)OCC(C)(C)CO2)cc1 (stereo not given),inactive,–
Cc1ccc(S(=O)(=O)N(CC(=O)N2CCN(c3ccc(F)cc3)CC2)C2CCCCC2)cc1,inactive,–
CCOc1cccc(/C(O)=C2/C(=O)C(=O)N(Cc3cccnc3)C2c2ccco2)c1 (stereo not given),inactive,–
CCN1C(=O)C2(SC(NC(C)=O)=NN2C(C)=O)c2cc(C)ccc21 (stereo not given),inactive,–
COc1ccc(C(OCCN2CCC[C@@H](C(=O)O)C2)(c2ccc(OC)cc2)c2ccc(OC)cc2)cc1,inactive,–
Cn1cnnc1SCC(=O)OCN1C(=O)c2ccccc2C1=O,inactive,–
CCc1cc2c(=O)c(-c3cnn(-c4ccccc4)c3)coc2c(CN2CCOCC2)c1O,inactive,–
COc1ccc(NC(=O)CC2C(=O)N(c3cccc(OC)c3)C(=O)N2C2CCCCC2)cc1 (stereo not given),inactive,–
Cc1cnc(CNc2ccnc(-c3ccccc3Cl)n2)cn1,inactive,–
CCCCN1CCCC[C@H]1C(=O)Nc1c(C)cccc1C,0.501 µM (active),–
COC(=O)[C@@]1(Cc2ccc(F)cc2)[C@@H]2C(=CC(=O)[C@H]2CC(=O)C(=O)N2CCCC2)CN1C(=O)c1ccccc1,inactive,–
O=C(O)/C(=C\c1ccccc1)c1ccccc1,–,-2.29% [at 11.4 µM] (inactive)
NS(=O)(=O)c1ccc(N=C2C(=O)Nc3ccccc32)cc1,–,2.35% [at 11.4 µM] (inactive)
CCn1cc(C(=O)O)c(=O)c2cnc(N3CCNCC3)nc21,inactive,–

SMILES,AC50,"activity, negative = inhibition"
O=C(c1ccncc1)N1CCC2(CC1)CN(C(c1ccccc1)c1ccccc1)C2,0.0251 µM (active),–
CCCCCSc1nncc(=O)[nH]1,inactive,–
O=C(Cc1ccccc1)Nc1nc(=O)c2ccccc2s1,inactive,–
CCOC(=O)c1ccc(S(=O)(=O)Nc2ccc3cn[nH]c3c2)cc1,12.6 µM (active),–
O=C(c1cc(C(F)(F)F)cc(C(F)(F)F)c1)N1CCC2(CC1)CN(c1ccccc1)C2,inactive,–
CC1=CC=CN2CC(O)CN=C12 (stereo not given),inactive,–
CCCC[C@H]1C(=O)N(c2ccccc2)N(c2ccc(O)cc2)C1=O,inactive,–
CCC(=O)Nc1ccc2c(c1)C(=O)c1ccccc1C2=O,7.08 µM (active),–
CC(C)[C@H](NC(=O)OCc1ccccc1)C(=O)N[C@H](C=O)Cc1ccccc1 (Cbz-Val-Phe-aldehyde),inactive,–
CC1CCCN(CCCNC(=O)C2CC(=O)N(c3ccc(F)c(Cl)c3)C2)C1 (stereo not given),15.8 µM (active),–
Cc1cccc(Cn2ncc(Cl)c(Cl)c2=O)c1,inactive,–
N#Cc1c(N2CCN(C(=O)c3ccccc3Cl)CC2)nc(-c2ccccc2)c2c1CCCC2,inactive,–
COc1cccc(-c2ccc3ncnc(N(C)C)c3c2)c1,10 µM (active),–
Cc1nc2cnc(N3CCN(C)CC3)nc2n(Cc2ccc(F)cc2)c1=O,inactive,–
O=C1c2cccc3c(Cl)ccc(c23)C(=O)N1O,inactive,–
CCN(CC)C(=O)CSc1nnc(C2CCCCC2)o1,inactive,–
CO[C@@H]1COC(=O)[C@@H](CCSC)NC(=O)C/C=C\[C@@H](C)COC(=O)CCC[C@H]1C,–,6.34% [at 11.4 µM] (inactive)
c1ccc2cc(Sc3ncnc4c3oc3ccccc34)ccc2c1,inactive,–
CCCCOC(=O)CSc1nnc(-c2cc(OC)c(OC)c(OC)c2)o1,inactive,–
NCCCCCc1nnc(SCc2ccc(Cl)cc2Cl)o1,1.41 µM (active),–
COc1ccccc1CN1CC2(CCN(C(=O)c3cnccn3)CC2)C1,inactive,–
Cc1nc2c(c(-c3ccccc3)c1C#N)C(=O)c1ccccc1-2,inactive,–
